The source of these data is PubChem BioAssay (Tox21).

Each structure is given as a SMILES string. Several values for one entry are separate records, joined by “and”; a condition that tells them apart may be missing. Equal entries are not always repeated. Records with an inconclusive call do not appear. The source holds several records for some structures; these can differ, active in one and inactive in another. Activity calls are given as the source filed them. Unless noted, calls follow the shape of the dose curve; as a rule, active = well fitted curve in the direction sought with a large enough effect in the repeat runs; inconclusive = weak or mixed curves; inactive = no such curve, though single readings can be large; an effect the other way counts as inactive or inconclusive.

The nature of assay [1]: qHTS assay to identify small molecule antagonists of the estrogen related receptor (ERR) signaling pathway from Tox21 library - cell viability counter screen (AID 1224834). Also: nearly all actives have a fitted effect of over 30% in size. Also: potency is read from the fitted curve at half-maximal effect. As to viability change, negative = cytotoxic: % is scaled to controls: 0 for no effect and ±100 for the full control effect. In a few lines:
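In this quantitative HTS format, ERR cells receive compounds in DMSO and are incubated for 17.5 h at 37 C. Live-cell protease activity is then detected with CellTiter-Fluor.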

For assay [2], the target named is Luciferin 4-monooxygenase (Photinus pyralis) (UniProt P08659). Nature of the assay: qHTS assay to identify small molecule inhibitors of firefly luciferase (AID 1224835). Also: % is scaled to controls: 0 for no effect and ±100 for the full control effect; nearly all actives have a fitted effect of over 25% in size. In outline:
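Biochemical qHTS: compounds run as interplate titrations against purified firefly enzyme, with D-luciferin and ATP each at its KM concentration. Light output recorded by CCD imaging.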
On the technique in general: In qHTS, concentration-response curves come from the screen itself.

Assay [3] deals with Nuclear receptor subfamily 1 group I member 3 (Homo sapiens) (UniProt Q14994). Nature of the assay: qHTS assay to identify small molecule antagonists of the constitutive androstane receptor (CAR) signaling pathway (AID 1224838). Also: nearly all actives have a fitted effect of over 40% in size. Also: potency is read from the fitted curve at half-maximal effect. In outline: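 CITCO-stimulated (50 nM final) HepG2 cells stably transfected with hCAR and CYP2B6-2.2kb luciferase were exposed to compounds at 15 concentrations for 24 h at 37 C/5% CO2. A luciferase reagent was added and luminescence recorded after 30 min.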

The target is the same in assay [4]. The assay is described as follows: qHTS assay to identify small molecule agonists of the constitutive androstane receptor (CAR) signaling pathway (AID 1224839).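 Also: HepG2 cells stably carrying human CAR and a CYP2B6 luciferase reporter; % is scaled to controls: 0 for no effect and ±100 for the full control effect; nearly all actives have a fitted effect of over 15% in size.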 In outline:
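HepG2-CYP2B6-hCAR cells, 2500/well, 4 h pre-incubation; compounds 15 conc.; PK11195 0.75 uM final; 24 h, 37 C/5% CO2; ONE-Glo luciferase read.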

Assay [5] in a line: qHTS assay to identify small molecule antagonists of the estrogen related receptor signaling pathway with the pleiotropic PPARgamma coactivator (PGC) from Tox21 10K library - cell viability counter screen (AID 1224840; active = well fitted cell-killing curve with a large enough effect in the repeat runs, not every such curve was filed as active; also: nearly all actives have a fitted effect of over 40% in size; also: potency is read from the fitted curve at half-maximal effect; as to viability change, negative = cytotoxic: % is scaled to controls: 0 for no effect and ±100 for the full control effect). In a few lines: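 Viability counter screen, PGC/ERR cells: 17.5 h compound exposure at 37 C, CellTiter-Fluor fluorescence endpoint.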
Assay [6] in a line: qHTS assay to identify small molecule agonists of the hypoxia (HIF-1) signaling pathway - cell viability counter screen (AID 1224844; calls by dose curve; also: % is scaled to controls: 0 for no effect and ±100 for the full control effect; nearly all actives have a fitted effect of over 50% in size). In outline: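 Same wells as the HIF-1 reporter screen; ME-180 cells carrying HRE-bla, 17 hr treatment at 37C; CellTiter-Glo luminescence read after 30 min at room temperature.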
The nature of assay [7]: qHTS assay to identify small molecule agonists of H2AX (AID 1224845; active = well fitted activation curve with a large enough effect in the signal ratio in the repeat runs, not every such curve was filed as active; the % refers to the signal ratio; also: % is scaled to controls: 0 for no effect and ±100 for the full control effect). In outline: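 Wild-type CHO-K1 cells, plated overnight, exposed 3hr at 37C to 15 concentrations (0.76% DMSO final). Lysed, then HTRF anti-pH2AX (S139) cryptate and anti-H2AX-d2 antibodies, 24 hr room temperature; 665/620 nm emission read.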
Assay [8] can be described thus: qHTS assay to identify small molecule agonists of the hypoxia (HIF-1) signaling pathway (AID 1224846; active = well fitted activation curve with a large enough effect in the signal ratio in the repeat runs, not every such curve was filed as active; the % refers to the signal ratio; also: % is scaled to controls: 0 for no effect and ±100 for the full control effect). In a few lines:
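In ME-180 cells bearing an HRE-bla construct, 17 h treatment with DMSO-dissolved compounds at 37C was followed by CCF4-AM loading to quantify reporter induction.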

A short description of assay [9]: qHTS assay to identify small molecule agonists of H2AX - cell viability counter screen (AID 1224847; calls by dose curve; also: nearly all actives have a fitted effect of over 30% in size; also: potency is read from the fitted curve at half-maximal effect). In outline:
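Cells plated first: CHO-K1, 1000 per well in 10% FBS medium, incubated overnight at 37C. Then 15-point compound titration added (final DMSO 0.76%) for 3 hr. Finally CellTiter-Glo added and luminescence read.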

Assay [10] in a line: qHTS RealTime-Glo MT Cell Viability Assay in HepG2 cells - 24 hour (AID 1224867). Also: % is scaled to controls: 0 for no effect and ±100 for the full control effect; nearly all actives have a fitted effect of over 50% in size. In outline:
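HepG2 suspension premixed with RealTime-Glo reagents is plated at 600 cells per well and left 5 h at 37 C/5% CO2. Compounds in DMSO then go in, and bioluminescence reflecting viable cell number is recorded over 40 h.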

Assay [11] can be described thus: qHTS RealTime-Glo MT Cell Viability Assay in HEK293 cells - 32 hour (AID 1224868). Also: nearly all actives have a fitted effect of over 50% in size. Also: potency is read from the fitted curve at half-maximal effect. In outline:
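Reads taken at 0, 8, 16, 24, 32 and 40 h from the same wells. HEK293 cells (600/well) carried RealTime-Glo reagents from seeding, with compound added after a 5 h settle at 37 C.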

Assay [12] in a line: A CellTox Green Cytotoxicity Assay to monitor cytotoxicity in HEK293 cells - 0 hour (AID 1224869). Also: % is scaled to controls: 0 for no effect and ±100 for the full control effect; nearly all actives have a fitted effect of over 50% in size. In outline: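 Homogeneous no-lysis format: HEK293 cell suspension mixed with CellTox Green reagent, seeded, incubated 5 h at 37 C/5% CO2, then dosed by pintool with compound in DMSO.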
Assay [13] is described as follows: qHTS RealTime-Glo MT Cell Viability Assay in HepG2 cells - 40 hour (AID 1224870). Also: nearly all actives have a fitted effect of over 50% in size. Also: potency is read from the fitted curve at half-maximal effect. In a few lines: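 HepG2 cells (600/well) mixed with RealTime-Glo MT reagent, settled 5 h at 37 C/5% CO2 before compound addition. Nonlytic NanoLuc luminescence from viable-cell prosubstrate reduction read repeatedly during 40 h treatment at 37 C.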
For assay [14], the target named is Thyrotropin receptor (Homo sapiens) (UniProt P16473). Nature of the assay: qHTS assay to identify small molecule agonists of the thyroid stimulating hormone receptor (TSHR) signaling pathway (AID 1224843; calls by dose curve; also: nearly all actives have a fitted effect of over 45% in size; also: potency is read from the fitted curve at half-maximal effect). In a few lines:
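Agonist-mode screen: TSHR HEK293 cells received test chemicals for half an hour at room temperature, then HTRF cAMP detection reagents for one hour prior to fluorescence measurement. Each chemical ran as a 15-concentration series, triplicated.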

The nature of assay [15]: qHTS assay to identify small molecule agonists of the constitutive androstane receptor (CAR) signaling pathway - cell viability counter screen (AID 1224836). Also: % is scaled to controls: 0 for no effect and ±100 for the full control effect; nearly all actives have a fitted effect of over 45% in size. In a few lines:
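HepG2-CYP2B6-hCAR, 2500 cells/well, 4 h pre-incubation; cpd 15 conc + PK11195 0.75 uM final; 23 h, 37 C/5% CO2; CellTiter-Fluor, fluorescence.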

The nature of assay [16]: qHTS assay to identify small molecule antagonists of the constitutive androstane receptor (CAR) signaling pathway - cell viability counter screen (AID 1224837). Also: % is scaled to controls: 0 for no effect and ±100 for the full control effect; nearly all actives have a fitted effect of over 45% in size. In a few lines: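 In quantitative HTS format, compounds at 15 concentrations were applied to HepG2 cells double-transfected with hCAR and CYP2B6-2.2kb under 50 nM CITCO stimulation; live-cell protease activity was read after 23 hr via CellTiter-Fluor.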

Assay [17] in a line: qHTS assay to identify small molecule antagonists of the estrogen related receptor signaling pathway with the pleiotropic PPARgamma coactivator (PGC) from Tox21 10K library (AID 1224841; call rule not given here). In a few lines:
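In the PGC/ERR line, DMSO solutions of test chemicals are pin-delivered to 2,000 cells/well six hours after dispensing. Following eighteen hours' incubation, One-Glo reagent is added and luminescence recorded.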

Assay [18] can be described thus: qHTS assay to identify small molecule agonists of the estrogen related receptor signaling pathway with the pleiotropic PPARgamma coactivator (PGC) from Tox21 10K library (AID 1224842). Also: potency is read from the fitted curve at half-maximal effect; nearly all actives have a fitted effect of over 15% in size. In a few lines:
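PGC/ERR reporter cell line, 2,000 cells per well, incubated 6 h at 37 C before 23 nL compound in DMSO was added. After 18 h at 37 C, One-Glo luminescence read following 30 min at room temperature.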

The nature of assay [19]: qHTS assay to identify small molecule antagonists of the estrogen related receptor (ERR) signaling pathway from Tox21 library (AID 1224848). In outline: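 Quantitative high-throughput format: ERR reporter cells (2,000/well) pre-incubated 6 h, treated 18 h at 37 C with compounds in DMSO alongside positive and negative controls, then read by ONE-Glo luminescence.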
Assay [20] can be described thus: qHTS assay to identify small molecule agonists of the estrogen related receptor (ERR) signaling pathway from Tox21 library (AID 1224849; calls by dose curve; also: % is scaled to controls: 0 for no effect and ±100 for the full control effect; nearly all actives have a fitted effect of over 15% in size). Conditions: ERR reporter cell line, ONE-Glo luciferase, 18 h. In outline:
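Reporter cells (ERR, NTP source) treated with Tox21 10K compounds 18 h, 37 C. Readout: ONE-Glo luminescence, 30 min RT.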

Luciferin 4-monooxygenase (Photinus pyralis), sequence (P08659 whole entry, looked up): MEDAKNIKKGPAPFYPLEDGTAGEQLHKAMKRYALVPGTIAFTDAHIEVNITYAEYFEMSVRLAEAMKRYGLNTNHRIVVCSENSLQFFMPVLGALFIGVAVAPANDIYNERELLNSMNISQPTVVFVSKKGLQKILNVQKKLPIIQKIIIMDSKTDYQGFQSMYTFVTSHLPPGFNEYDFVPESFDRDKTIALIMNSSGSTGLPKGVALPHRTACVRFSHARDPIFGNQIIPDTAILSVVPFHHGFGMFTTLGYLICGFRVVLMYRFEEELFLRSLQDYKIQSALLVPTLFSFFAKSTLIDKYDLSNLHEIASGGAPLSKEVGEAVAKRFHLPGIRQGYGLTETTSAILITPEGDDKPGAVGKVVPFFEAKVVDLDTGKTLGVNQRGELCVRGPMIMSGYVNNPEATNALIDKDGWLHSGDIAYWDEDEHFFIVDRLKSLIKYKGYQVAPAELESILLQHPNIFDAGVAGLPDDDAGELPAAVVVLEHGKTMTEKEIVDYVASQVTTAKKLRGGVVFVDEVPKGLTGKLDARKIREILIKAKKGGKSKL
Thyrotropin receptor (Homo sapiens), sequence (P16473 whole entry, looked up): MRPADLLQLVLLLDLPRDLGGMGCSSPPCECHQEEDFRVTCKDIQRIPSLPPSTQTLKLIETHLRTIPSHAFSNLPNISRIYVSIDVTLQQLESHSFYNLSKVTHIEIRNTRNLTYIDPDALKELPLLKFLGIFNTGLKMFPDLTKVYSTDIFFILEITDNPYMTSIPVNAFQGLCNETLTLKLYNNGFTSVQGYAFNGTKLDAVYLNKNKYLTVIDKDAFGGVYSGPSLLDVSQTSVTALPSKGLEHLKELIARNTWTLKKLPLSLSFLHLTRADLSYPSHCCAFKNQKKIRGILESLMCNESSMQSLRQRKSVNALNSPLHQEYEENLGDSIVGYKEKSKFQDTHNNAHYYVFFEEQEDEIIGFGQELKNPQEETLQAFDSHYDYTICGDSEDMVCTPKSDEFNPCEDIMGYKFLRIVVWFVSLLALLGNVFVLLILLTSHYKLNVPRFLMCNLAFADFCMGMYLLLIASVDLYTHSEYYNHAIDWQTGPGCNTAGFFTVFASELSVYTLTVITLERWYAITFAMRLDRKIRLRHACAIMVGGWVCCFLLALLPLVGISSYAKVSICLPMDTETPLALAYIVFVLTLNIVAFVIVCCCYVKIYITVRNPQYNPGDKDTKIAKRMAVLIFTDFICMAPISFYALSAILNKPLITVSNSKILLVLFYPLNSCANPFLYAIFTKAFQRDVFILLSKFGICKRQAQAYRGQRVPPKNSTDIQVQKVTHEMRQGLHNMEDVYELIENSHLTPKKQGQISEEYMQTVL
Nuclear receptor subfamily 1 group I member 3 (Homo sapiens), sequence (Q14994 whole entry, looked up): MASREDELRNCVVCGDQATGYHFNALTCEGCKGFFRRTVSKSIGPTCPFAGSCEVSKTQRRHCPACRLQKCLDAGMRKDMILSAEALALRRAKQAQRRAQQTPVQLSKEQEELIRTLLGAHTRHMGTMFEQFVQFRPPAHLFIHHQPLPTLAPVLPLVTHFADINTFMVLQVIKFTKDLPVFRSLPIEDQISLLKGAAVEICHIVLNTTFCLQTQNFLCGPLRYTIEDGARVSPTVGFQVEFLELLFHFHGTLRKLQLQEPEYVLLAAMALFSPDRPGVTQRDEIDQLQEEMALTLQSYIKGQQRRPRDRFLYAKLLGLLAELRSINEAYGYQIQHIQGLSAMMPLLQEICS

On to `Cc1ccc2c(c1)C(=O)OC2=O`, for which the Potency result in assay [1], in assay [2], in assay [3], in assay [4], in [5] and in assay [6] was “inactive” throughout. Besides, the Potency result in [7], in [9], in [10], in assay [11], in assay [12] and in [13] was “inactive” in each case. The molecule was called inactive in assay [8].
With `O=[Se](O)O`, the viability change, negative = cytotoxic in assay [1] was -9.9% [at 19 µM] (inactive); in assay [5], -29.3% [at 19 µM] (inactive). Also, the Potency entry in assay [2], in assay [4], in assay [14], in assay [6], in assay [7] and in assay [9] was “inactive” in each case. In assay [12], the Potency entry was “inactive”. In addition, the Potency in [3] is 61.2 µM (active) and 3.3 µM (active); in [5], 30.7 µM (active); in assay [11] it was 19.5 µM (active); in assay [13], 21.9 µM (active). Also, the result in assay [8] was inactive. The activity change, negative = cytotoxicity in assay [10] is -0.447% [at 15.8 µM] (inactive). Moreover, the activity change, negative = cytotoxic in assay [13] is 2.31% [at 15.8 µM] (inactive).
For `Cc1ccc(/C(=C\CN2CCCC2)c2ccccn2)cc1`, the Potency entry in assay [1], in assay [15], in assay [16], in assay [5], in assay [14] and in assay [6] was “inactive” throughout. Besides, the Potency entry in assay [7], in [9], in [10], in [11], in assay [12] and in [13] was “inactive” throughout.
On to `C=C[C@H]1CN2CC[C@H]1C[C@H]2[C@H](O)c1ccnc2ccc(OC)cc12`, for which the Potency result in assay [1], in [15], in [3], in [5], in assay [6] and in [7] was “inactive” throughout. In addition, the Potency result in assay [9], in assay [10], in [11], in assay [12] and in assay [13] was “inactive” each time.
On to `CC/C(=C(/CC)c1ccc(O)cc1)c1ccc(O)cc1`, for which the Potency was 60.6 µM (active) and inactive in assay [1]; 112 µM (active) and inactive in [9]; 10.9 µM (active) and 27.5 µM (active) in assay [11]. Moreover, the Potency entry in assay [15], in assay [5], in assay [6], in assay [7], in assay [10] and in assay [12] was “inactive” each time. The Potency entry in assay [13] was “inactive”.
Take `CNC[C@H](O)c1ccc(O)c(O)c1`: the viability change, negative = cytotoxic in assay [1] was 2.34% [at 19 µM] (inactive). The Potency result in [2], in [3], in assay [4], in [5], in assay [17] and in [6] was “inactive” in each case. For the same molecule, the Potency entry in assay [9], in [19], in assay [10], in assay [11], in assay [12] and in [13] was “inactive” throughout. In addition, the Potency in assay [18] is 1.54 µM (active) and 1.16 µM (active); in assay [14] it was 770 nM (active) and 2.31 µM (active). The activity change, positive = activation was 16.5% (inactive) in assay [20] (at 19 µM (top of the series)) and -7.74% (inactive) in [20] (at 92.4 µM (top of the series)).
On to `Cc1ccc(N)c([N+](=O)[O-])c1`, for which the Potency result in assay [1], in assay [15], in assay [16], in [3], in [5] and in [14] was “inactive” each time. For the same molecule, the Potency result in [6], in [7], in assay [9], in assay [10], in assay [11] and in assay [12] was “inactive” throughout. For the same molecule, the Potency result in assay [13] was “inactive”. The molecule was classed as inactive in assay [8].
As for `C=C[C@H]1CN2CC[C@H]1C[C@@H]2[C@@H](O)c1ccnc2ccc(OC)cc12`, the Potency result in [1], in [15], in [16], in assay [3], in assay [5] and in [6] was “inactive” throughout. In addition, the Potency entry in [7], in assay [9], in assay [10], in assay [12] and in assay [13] was “inactive” each time. For the same molecule, in [11], the Potency was 48.2 µM (active).
